Results taken from the supplement of paper PMC10127200.
Counter-ions that a name gives are not always drawn.

What was measured:
Experiment in all cases: Euclidean distance of Cell Painting phenotypic profile (signed KS, 77 features) to DMSO centroid (dimensionless distance); higher = stronger phenotypic change vs DMSO (phenoactivity)
Conditions in all cases: 48 h; 5 or 10 uM (library dependent)
786-O = system: 786-O
How it was run: (§1)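 At 10 or 5 uM, as set by the library, and 0.1% DMSO final, compounds were applied for 48 h to five cancer lines and one healthy fibroblast line. Stained cells were imaged confocally at 20X in 9 fields per well, and Harmony extracted 77 features scored as signed Kolmogorov-Smirnov statistics against vehicle wells on the same plate. Profiles underwent plate-position correction, correlation weighting and replicate averaging at the top dose. Phenoactivity is the Euclidean distance from each such profile to the median vehicle profile.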

A549 = system: A549
How it was run: as §1

DU145 = system: DU145
How it was run: as §1

FB = system: FB
How it was run: as §1

HEPG2 = system: HEPG2
How it was run: as §1

OVCAR4 = system: OVCAR4
How it was run: as §1

SMILES: COC1=C[C@@H]2[C@@H]3Cc4ccc(OC)c(O)c4[C@]2(CCN3C)CC1=O [Sinomenine hydrochloride]
- Euclidean distance (786-O): 0.472
- Euclidean distance (A549): 0.883
- Euclidean distance (DU145): 1.1
- Euclidean distance (FB): 1.15
- Euclidean distance (HEPG2): 0.751
- Euclidean distance (OVCAR4): 0.824

SMILES: C[CH2][Hg][S]c1ccccc1C(=O)[O-].[Na+] [Thimerosal]
- Euclidean distance (786-O): 5.05
- Euclidean distance (A549): 2.89
- Euclidean distance (DU145): 6.79
- Euclidean distance (FB): 6.21
- Euclidean distance (HEPG2): 1.5
- Euclidean distance (OVCAR4): 2.69

SMILES: N.N.[Cl][Pt][Cl] [Cisplatin]
- Euclidean distance (786-O): 1.62
- Euclidean distance (A549): 1.39
- Euclidean distance (DU145): 0.914
- Euclidean distance (FB): 0.888
- Euclidean distance (HEPG2): 1.55
- Euclidean distance (OVCAR4): 0.788

SMILES: CC(=O)O[C@H]1C[C@@H]2CC[C@@H]3[C@H](CC[C@@]4(C)[C@H]3C[C@H]([N+]3(C)CCCCC3)[C@@H]4OC(C)=O)[C@@]2(C)C[C@@H]1[N+]1(C)CCCCC1 [Pancuronium dibromide]
- Euclidean distance (786-O): 1.41
- Euclidean distance (A549): 0.916
- Euclidean distance (DU145): 0.532
- Euclidean distance (FB): 0.954
- Euclidean distance (HEPG2): 0.518
- Euclidean distance (OVCAR4): 1.42

SMILES: CC[C@@H](C(N)=O)N1CCCC1=O [Levetiracetam]
- Euclidean distance (786-O): 1.07
- Euclidean distance (A549): 1.76
- Euclidean distance (DU145): 0.591
- Euclidean distance (FB): 1.12
- Euclidean distance (HEPG2): 0.604
- Euclidean distance (OVCAR4): 1.81

SMILES: CN1[C@H]2C[C@H](OC(=O)[C@H](CO)c3ccccc3)C[C@@H]1[C@@H](O)C2 [Anisodamine Hydrobromide]
- Euclidean distance (786-O): 0.645
- Euclidean distance (A549): 0.397
- Euclidean distance (DU145): 2.62
- Euclidean distance (FB): 1.12
- Euclidean distance (HEPG2): 0.513
- Euclidean distance (OVCAR4): 0.688

SMILES: CC[C@H]1CN2CC[C@H]1C[C@@H]2[C@@H](O)c1ccnc2ccc(OC)cc12 [Hydroquinidine]
- Euclidean distance (786-O): 0.75
- Euclidean distance (A549): 0.791
- Euclidean distance (DU145): 0.64
- Euclidean distance (FB): 1.18
- Euclidean distance (HEPG2): 0.881
- Euclidean distance (OVCAR4): 1.23

SMILES: C=CCC(C(=O)NC(N)=O)C(C)C (centres undefined) [Apronal]
- Euclidean distance (786-O): 1.22
- Euclidean distance (A549): 0.684
- Euclidean distance (DU145): 1.07
- Euclidean distance (FB): 0.907
- Euclidean distance (HEPG2): 0.938
- Euclidean distance (OVCAR4): 1.09

SMILES: C[C@H]1CC(=O)C[C@@H]2CC[C@H]3[C@@H]4CC[C@H](O)[C@@]4(C)CC[C@@H]3[C@]21C [Mesterolone]
- Euclidean distance (786-O): 1.38
- Euclidean distance (A549): 1.27
- Euclidean distance (DU145): 1.33
- Euclidean distance (FB): 1.08
- Euclidean distance (HEPG2): 0.446
- Euclidean distance (OVCAR4): 0.883

SMILES: CN1CCC(c2c[nH]c3ccc(O)cc23)CC1
- Euclidean distance (786-O): 0.692
- Euclidean distance (A549): 0.484
- Euclidean distance (DU145): 1.17
- Euclidean distance (FB): 0.749
- Euclidean distance (HEPG2): 2.09
- Euclidean distance (OVCAR4): 0.873

SMILES: CN(C)Cc1c[nH]c2ccccc12 [Gramine]
- Euclidean distance (786-O): 1.2
- Euclidean distance (A549): 0.885
- Euclidean distance (DU145): 1.29
- Euclidean distance (FB): 0.772
- Euclidean distance (HEPG2): 0.674
- Euclidean distance (OVCAR4): 1.45

SMILES: C=C(C)[C@H]1Cc2c(ccc3c2O[C@@H]2COc4cc(OC)c(OC)cc4[C@@H]2C3=O)O1 [Rotenone (Barbasco)]
- Euclidean distance (786-O): 2.48
- Euclidean distance (A549): 2.97
- Euclidean distance (DU145): 3.54
- Euclidean distance (FB): 2.77
- Euclidean distance (HEPG2): 2.94
- Euclidean distance (OVCAR4): 2.89

SMILES: CC(O)(CS(=O)(=O)c1ccc(F)cc1)C(=O)Nc1ccc(C#N)c(C(F)(F)F)c1 (centres undefined) [Bicalutamide]
- Euclidean distance (786-O): 1.1
- Euclidean distance (A549): 1.04
- Euclidean distance (DU145): 0.992
- Euclidean distance (FB): 1.28
- Euclidean distance (HEPG2): 0.832
- Euclidean distance (OVCAR4): 1.65

SMILES: O=c1ccc2ccc3occc3c2o1 [Isopsoralen]
- Euclidean distance (786-O): 1.25
- Euclidean distance (A549): 0.993
- Euclidean distance (DU145): 0.786
- Euclidean distance (FB): 1.02
- Euclidean distance (HEPG2): 0.495
- Euclidean distance (OVCAR4): 1.1

SMILES: C=CCN1C[C@H](C(=O)N(CCCN(C)C)C(=O)NCC)C[C@@H]2c3cccc4[nH]cc(c34)C[C@H]21 [Cabergoline]
- Euclidean distance (786-O): 1.45
- Euclidean distance (A549): 0.993
- Euclidean distance (DU145): 1.12
- Euclidean distance (FB): 1.34
- Euclidean distance (HEPG2): 0.928
- Euclidean distance (OVCAR4): 1.3

SMILES: CC(C)=CCOc1c2occc2cc2ccc(=O)oc12 [Imperatorin]
- Euclidean distance (786-O): 1.11
- Euclidean distance (A549): 0.594
- Euclidean distance (DU145): 0.803
- Euclidean distance (FB): 0.939
- Euclidean distance (HEPG2): 0.503
- Euclidean distance (OVCAR4): 1.32

SMILES: CCCN1CCO[C@@H]2c3cc(O)ccc3OC[C@H]21
- Euclidean distance (786-O): 0.455
- Euclidean distance (A549): 0.629
- Euclidean distance (DU145): 0.762
- Euclidean distance (FB): 0.945
- Euclidean distance (HEPG2): 0.824
- Euclidean distance (OVCAR4): 0.818

SMILES: CCN(CC)C(=O)c1ccc(C2=CC3(CCNCC3)Oc3cccc(O)c32)cc1
- Euclidean distance (786-O): 0.588
- Euclidean distance (A549): 1.87
- Euclidean distance (DU145): 0.833
- Euclidean distance (FB): 0.776
- Euclidean distance (HEPG2): 1.75
- Euclidean distance (OVCAR4): 0.973

SMILES: Cc1cc2c(C(C)C)c(O)c(O)c(C=O)c2c(O)c1-c1c(C)cc2c(C(C)C)c(O)c(O)c(C=O)c2c1O [Gossypol]
- Euclidean distance (786-O): 2.34
- Euclidean distance (A549): 2.66
- Euclidean distance (DU145): 0.576
- Euclidean distance (FB): 1.05
- Euclidean distance (HEPG2): 0.654
- Euclidean distance (OVCAR4): 1.74

SMILES: O=c1ccc2cc(O[C@@H]3O[C@H](CO)[C@@H](O)[C@H](O)[C@H]3O)c(O)cc2o1 [Esculin]
- Euclidean distance (786-O): 0.808
- Euclidean distance (A549): 0.729
- Euclidean distance (DU145): 0.922
- Euclidean distance (FB): 0.993
- Euclidean distance (HEPG2): 0.624
- Euclidean distance (OVCAR4): 1.29

SMILES: O=C(O)CNC(=O)C1C(=O)N(C2CCCCC2)C(=O)N(C2CCCCC2)C1=O
- Euclidean distance (786-O): 1.18
- Euclidean distance (A549): 0.61
- Euclidean distance (DU145): 1.4
- Euclidean distance (FB): 1.16
- Euclidean distance (HEPG2): 1.1
- Euclidean distance (OVCAR4): 0.706

SMILES: CC(=O)OC12COC1CC(O)C1(C)C(=O)C(O)C3=C(C)C(O)CC(O)(C(OC(=O)c4ccccc4)C21)C3(C)C (centres undefined) [10-Deacetylbaccatin-III]
- Euclidean distance (786-O): 1.79
- Euclidean distance (A549): 1.11
- Euclidean distance (DU145): 0.834
- Euclidean distance (FB): 1.7
- Euclidean distance (HEPG2): 1.38
- Euclidean distance (OVCAR4): 1.4

SMILES: CN[C@@H]1[C@@H](O)[C@@H](O[C@@H]2[C@@H](O)[C@H](O[C@H]3O[C@H](CN)CC[C@H]3N)[C@@H](N)C[C@H]2N)OC[C@]1(C)O.CN[C@@H]1[C@@H](O)[C@@H](O[C@@H]2[C@@H](O)[C@H](O[C@H]3O[C@H]([C@@H](C)N)CC[C@H]3N)[C@@H](N)C[C@H]2N)OC[C@]1(C)O.CN[C@@H]1[C@@H](O)[C@@H](O[C@@H]2[C@@H](O)[C@H](O[C@H]3O[C@H]([C@@H](C)NC)CC[C@H]3N)[C@@H](N)C[C@H]2N)OC[C@]1(C)O [Gentamicin Sulfate]
- Euclidean distance (786-O): 1.29
- Euclidean distance (A549): 1.18
- Euclidean distance (DU145): 1.22
- Euclidean distance (FB): 0.978
- Euclidean distance (HEPG2): 0.832
- Euclidean distance (OVCAR4): 1.02

SMILES: CCC1(c2cccc(O)c2)CCCCN(C)C1 (centres undefined) [Meptazinol HCl]
- Euclidean distance (786-O): 1.46
- Euclidean distance (A549): 1.09
- Euclidean distance (DU145): 0.6
- Euclidean distance (FB): 0.726
- Euclidean distance (HEPG2): 0.404
- Euclidean distance (OVCAR4): 0.921
